# Assay results as given in PubChem BioAssay (EPA / NIEHS).
# Active and inactive are the calls of the source. Rule for the calls: active = hit-call score of the fitted dose curve at least 0.9, where 1 is the maximum; inactive = score below 0.9.
# Read-out: Vascular cell adhesion molecule 1 (VCAM1), VCAM1 (gene 7412)
# Assay: BSK_4H_VCAM1: BioMAP Diversity Plus: 4H Assay for Vascular cell adhesion molecule 1 (VCAM1) Biomarker Activity (AID 2283033);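 for outcome: cell-surface VCAM-1 protein measured by ELISA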
# Details: primary human endothelial cells (HUVEC); actives raise or lower the signal
# Procedure, shortened: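 HUVEC, 24 h post-dose; VCAM-1 by ELISA. Bidirectional curve fit vs DMSO baseline. Parallel SRB total-protein stain (0.1% SRB after 10% TCA fixation, 560 nm) for cytotoxicity.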
SMILES,AC50,outcome
CCCCCCCCCCCC#N,20.6 µM (active),–
CC(C)CCCCCCCOC(=O)c1ccccc1C(=O)OCCCCCCCC(C)C,–,inactive
O=[N+]([O-])C=Cc1ccccc1,11.5 µM (active),–
O=[N+]([O-])c1ccc(Cl)cc1,–,inactive
Nc1ccc(-c2ccc(N)c(N)c2)cc1N,–,inactive

# Read-out: Interferon-gamma inducible Protein 10 (IP10), CXCL10 (gene 3627)
# Assay: BSK_BE3C_IP10: BioMAP Diversity Plus: BE3C Assay for Interferon-gamma inducible Protein 10 (IP10) Biomarker Activity (AID 2283034)
# Details: primary human bronchial epithelial cells; actives raise or lower the signal
# Procedure, shortened: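 ELISA readout of IP-10 in BE3C system: primary human bronchial epithelial cells, 24 h post-dosing; bidirectional curve fit vs DMSO baseline.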
SMILES,outcome,AC50
CCCCCCCCCCCC#N,inactive,–
CC(C)CCCCCCCOC(=O)c1ccccc1C(=O)OCCCCCCCC(C)C,inactive,–
O=[N+]([O-])C=Cc1ccccc1,–,2.48 µM (active)
O=[N+]([O-])c1ccc(Cl)cc1,inactive,–
Nc1ccc(-c2ccc(N)c(N)c2)cc1N,inactive,–

# Read-out: Transforming growth factor beta 1 (TGFb1), TGFB1 (gene 7040)
# Assay: BSK_BE3C_TGFb1: BioMAP Diversity Plus: BE3C Assay for Transforming growth factor beta 1 (TGFb1) Biomarker Activity (AID 2283036;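 for outcome: TGF-b1 protein level measured by ELISA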)
# Details: primary human bronchial epithelial cells; actives raise or lower the signal
# Procedure, shortened: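 Read-out: ELISA for TGF-b1 in primary human bronchial epithelial cultures, 24 h post-dose. Bidirectional curve fitting vs DMSO control; gain or loss of signal both scored.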
SMILES,outcome,AC50
CCCCCCCCCCCC#N,inactive,–
CC(C)CCCCCCCOC(=O)c1ccccc1C(=O)OCCCCCCCC(C)C,inactive,–
O=[N+]([O-])C=Cc1ccccc1,–,5.17 µM (active)
O=[N+]([O-])c1ccc(Cl)cc1,inactive,–
Nc1ccc(-c2ccc(N)c(N)c2)cc1N,inactive,–

# Read-out: Plasminogen activator inhibitor-1 (PAI1), SERPINE1 (gene 5054)
# Assay: BSK_BE3C_PAI1: BioMAP Diversity Plus: BE3C Assay for Plasminogen activator inhibitor-1 (PAI1) Biomarker Activity (AID 2283037)
# Details: primary human bronchial epithelial cells; actives raise or lower the signal
# Procedure, shortened: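 ELISA read-out of PAI-1 from human bronchial epithelial primary cells, 24 h post-dosing; bidirectional curve fit vs DMSO baseline, gain or loss of signal scored.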
SMILES,outcome,AC50
CCCCCCCCCCCC#N,inactive,–
CC(C)CCCCCCCOC(=O)c1ccccc1C(=O)OCCCCCCCC(C)C,inactive,–
O=[N+]([O-])C=Cc1ccccc1,inactive,–
O=[N+]([O-])c1ccc(Cl)cc1,inactive,–
Nc1ccc(-c2ccc(N)c(N)c2)cc1N,–,11.1 µM (active)

# Read-out: urokinase plasminogen activator (uPA), PLAU (gene 5328)
# Assay: BSK_BE3C_uPA: BioMAP Diversity Plus: BE3C Assay for urokinase plasminogen activator (uPA) Biomarker Activity (AID 2283038);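 for outcome: uPA protein level quantified by ELISA in cell cultures; uPA read one day after compound addition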
# Details: primary human bronchial epithelial cells; actives raise or lower the signal
# Procedure, shortened: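 Measured by ELISA: uPA from human primary bronchial epithelial cells 24 h after chemical treatment. Values derive from bidirectional curve fitting with DMSO serving as negative control. Total protein by SRB staining in parallel wells flagged overt cytotoxicity.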
SMILES,outcome,AC50
CCCCCCCCCCCC#N,inactive,–
CC(C)CCCCCCCOC(=O)c1ccccc1C(=O)OCCCCCCCC(C)C,inactive,–
O=[N+]([O-])C=Cc1ccccc1,–,1.03 µM (active)
O=[N+]([O-])c1ccc(Cl)cc1,inactive,–
Nc1ccc(-c2ccc(N)c(N)c2)cc1N,inactive,–

# Read-out: Urokinase-type plasminogen activator receptor (uPAR), PLAUR (gene 5329)
# Assay: BSK_BE3C_uPAR: BioMAP Diversity Plus: BE3C Assay for Urokinase-type plasminogen activator receptor (uPAR) Biomarker Activity (AID 2283039);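 for outcome: uPAR protein level measured by ELISA on the cells; cells exposed to compound for one day before measurement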
# Details: primary human bronchial epithelial cells; actives raise or lower the signal
# Procedure, shortened: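 ELISA readout of uPAR on human lung primary bronchial epithelial cells, 24 h post-dosing. Bidirectional curve fit relative to DMSO vehicle baseline; gain or loss of signal both scored.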
SMILES,outcome,AC50
CCCCCCCCCCCC#N,inactive,–
CC(C)CCCCCCCOC(=O)c1ccccc1C(=O)OCCCCCCCC(C)C,inactive,–
O=[N+]([O-])C=Cc1ccccc1,–,5.37 µM (active)
O=[N+]([O-])c1ccc(Cl)cc1,inactive,–
Nc1ccc(-c2ccc(N)c(N)c2)cc1N,inactive,–

# Read-out: Interleukin-6 (IL6), IL6 (gene 3569)
# Assay: BSK_CASM3C_IL6: BioMAP Diversity Plus: CASM3C Assay for Interleukin-6 (IL6) Biomarker Activity for (AID 2283040)
# Details: primary human coronary artery smooth muscle cells; actives raise or lower the signal
SMILES,outcome,AC50
CCCCCCCCCCCC#N,inactive,–
CC(C)CCCCCCCOC(=O)c1ccccc1C(=O)OCCCCCCCC(C)C,inactive,–
O=[N+]([O-])C=Cc1ccccc1,–,31.3 µM (active)
O=[N+]([O-])c1ccc(Cl)cc1,inactive,–
Nc1ccc(-c2ccc(N)c(N)c2)cc1N,inactive,–

# Read-out: Tissue plasminogen activator (tPA), PLAT (gene 5327)
# Assay: BSK_BE3C_tPA: BioMAP Diversity Plus: BE3C Assay for Tissue plasminogen activator (tPA) Biomarker Activity (AID 2283041);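 note: tPA level quantified by ELISA one day after compound addition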
# Details: primary human bronchial epithelial cells; actives raise or lower the signal
# Procedure, shortened: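 ELISA read-out of tPA on human primary bronchial epithelial cells, 24 h post-dosing; bidirectional fit vs DMSO negative control/baseline.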
row,SMILES,outcome
1,CCCCCCCCCCCC#N,inactive
2,CC(C)CCCCCCCOC(=O)c1ccccc1C(=O)OCCCCCCCC(C)C,inactive
3,O=[N+]([O-])C=Cc1ccccc1,inactive
4,O=[N+]([O-])c1ccc(Cl)cc1,inactive
5,Nc1ccc(-c2ccc(N)c(N)c2)cc1N,inactive

# Read-out: Interleukin-8 (IL8), CXCL8 (gene 3576)
# Assay: BSK_CASM3C_IL8: BioMAP Diversity Plus: CASM3C Assay for Interleukin-8 (IL8) Biomarker Activity (AID 2283042);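 note: IL-8 protein level quantified by ELISA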
# Details: primary human coronary artery smooth muscle cells; actives raise or lower the signal
SMILES,outcome,AC50
CCCCCCCCCCCC#N,inactive,–
CC(C)CCCCCCCOC(=O)c1ccccc1C(=O)OCCCCCCCC(C)C,inactive,–
O=[N+]([O-])C=Cc1ccccc1,–,20 µM (active)
O=[N+]([O-])c1ccc(Cl)cc1,inactive,–
Nc1ccc(-c2ccc(N)c(N)c2)cc1N,inactive,–

# Read-out: Human Leukocyte Antigen - DR isotype (HLADR), HLA-DRA (gene 3122)
# Assay: BSK_CASM3C_HLADR: BioMAP Diversity Plus: CASM3C Assay for Human Leukocyte Antigen - DR isotype (HLADR) Biomarker Activity (AID 2283043);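 note: cell-surface HLA-DR protein level quantified by ELISA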
# Details: primary human coronary artery smooth muscle cells; actives raise or lower the signal
SMILES,outcome,AC50
CCCCCCCCCCCC#N,inactive,–
CC(C)CCCCCCCOC(=O)c1ccccc1C(=O)OCCCCCCCC(C)C,inactive,–
O=[N+]([O-])C=Cc1ccccc1,–,12.1 µM (active)
O=[N+]([O-])c1ccc(Cl)cc1,inactive,–

# Read-out: Macrophage colony-stimulating factor (MCSF), CSF1 (gene 1435)
# Assay: BSK_CASM3C_MCSF: BioMAP Diversity Plus: CASM3C Assay for Macrophage colony-stimulating factor (MCSF) Biomarker Activity (AID 2283044);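 note: M-CSF protein amount quantified by ELISA after 24 h exposure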
# Details: primary human coronary artery smooth muscle cells; actives raise or lower the signal
SMILES,outcome,AC50
CCCCCCCCCCCC#N,inactive,–
CC(C)CCCCCCCOC(=O)c1ccccc1C(=O)OCCCCCCCC(C)C,inactive,–
O=[N+]([O-])C=Cc1ccccc1,–,20 µM (active)
O=[N+]([O-])c1ccc(Cl)cc1,inactive,–
Nc1ccc(-c2ccc(N)c(N)c2)cc1N,–,8.36 µM (active)

# Read-out: Low-density lipoprotein receptor (LDLR), LDLR (gene 3949)
# Assay: BSK_CASM3C_LDLR: BioMAP Diversity Plus: CASM3C Assay for Low-density lipoprotein receptor (LDLR) Biomarker Activity (AID 2283045);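 note: LDLR protein level on the cell surface quantified by ELISA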
# Details: primary human coronary artery smooth muscle cells; actives raise or lower the signal
SMILES,outcome,AC50
CCCCCCCCCCCC#N,inactive,–
CC(C)CCCCCCCOC(=O)c1ccccc1C(=O)OCCCCCCCC(C)C,inactive,–
O=[N+]([O-])C=Cc1ccccc1,–,25.7 µM (active)
O=[N+]([O-])c1ccc(Cl)cc1,inactive,–
Nc1ccc(-c2ccc(N)c(N)c2)cc1N,inactive,–

# Read-out: Monocyte Chemoattractant Protein-1 (MCP1), CCL2 (gene 6347)
# Assay: BSK_CASM3C_MCP1: BioMAP Diversity Plus: CASM3C Assay for Monocyte Chemoattractant Protein-1 (MCP1) Biomarker Activity (AID 2283046);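 note: MCP-1 level quantified by ELISA 24 h after dosing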
# Details: primary human coronary artery smooth muscle cells; actives raise or lower the signal
SMILES,outcome,AC50
CCCCCCCCCCCC#N,inactive,–
CC(C)CCCCCCCOC(=O)c1ccccc1C(=O)OCCCCCCCC(C)C,inactive,–
O=[N+]([O-])C=Cc1ccccc1,–,27.6 µM (active)
O=[N+]([O-])c1ccc(Cl)cc1,inactive,–
Nc1ccc(-c2ccc(N)c(N)c2)cc1N,inactive,–

# Read-out: not listed separately
# Assay: BSK_CASM3C_Proliferation: Cell Proliferation Assessment in the BioMAP Diversity Plus: CASM3C Assay (AID 2283047);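 note: sulforhodamine B total protein stain as relative cell number at 560 nm; sub-confluent cells exposed 48 h before staining; fitted both ways against DMSO so gain or loss of cell number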
# Details: primary human coronary artery smooth muscle cells
SMILES,outcome,AC50
CCCCCCCCCCCC#N,inactive,–
CC(C)CCCCCCCOC(=O)c1ccccc1C(=O)OCCCCCCCC(C)C,inactive,–
O=[N+]([O-])C=Cc1ccccc1,–,10.9 µM (active)
O=[N+]([O-])c1ccc(Cl)cc1,inactive,–
Nc1ccc(-c2ccc(N)c(N)c2)cc1N,inactive,–

# Read-out: Monokine induced gamma interferon (MIG), CXCL9 (gene 4283)
# Assay: BSK_CASM3C_MIG: BioMAP Diversity Plus: CASM3C Assay for Monokine induced gamma interferon (MIG) Biomarker Activity (AID 2283048);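 note: MIG protein level measured by ELISA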
# Details: primary human coronary artery smooth muscle cells; actives raise or lower the signal
SMILES,outcome,AC50
CCCCCCCCCCCC#N,inactive,–
CC(C)CCCCCCCOC(=O)c1ccccc1C(=O)OCCCCCCCC(C)C,inactive,–
O=[N+]([O-])C=Cc1ccccc1,–,27.1 µM (active)
O=[N+]([O-])c1ccc(Cl)cc1,inactive,–

# Read-out: serum amyloid A (SAA), SAA1 (gene 6288)
# Assay: BSK_CASM3C_SAA: BioMAP Diversity Plus: CASM3C Assay for serum amyloid A (SAA) Biomarker Activity (AID 2283049);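 note: SAA protein level quantified by ELISA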
# Details: primary human coronary artery smooth muscle cells; actives raise or lower the signal
row,SMILES,outcome
1,CCCCCCCCCCCC#N,inactive
2,CC(C)CCCCCCCOC(=O)c1ccccc1C(=O)OCCCCCCCC(C)C,inactive
3,O=[N+]([O-])C=Cc1ccccc1,inactive
4,O=[N+]([O-])c1ccc(Cl)cc1,inactive
5,Nc1ccc(-c2ccc(N)c(N)c2)cc1N,inactive
